Measurements from PubChem BioAssay AID1159580 (chemical genetic matrix, 2015).
About 2,000 (36%) of roughly 5,500 compounds were called active. About 18% were inconclusive and are not listed. Cut-off read from the data, not from the text of the source: active = normalized growth mostly below about 0.91 (no sharp cut-off); inconclusive = no clear call, values can overlap the other calls; inactive = mostly above about 0.92. This is one part of the list.

Experiment: chemical genetic growth profiling, strain panel (AID 1159580);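 note: tested at 20 µM; growth read once vehicle control cultures reached saturation at 30 °C; 1 = growth at the plate median or of vehicle wells; lower values mean less growth of the strain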
Conditions: growth OD

Measured: normalized growth

CCN1CCCC(OC(=O)C(c2ccccc2)c2ccccc2)C1 (centres undefined)
inactive: S. cerevisiae deletion strains, locus YJR075W, strain HOC1, stronger effect = lower value 1 | S. cerevisiae deletion strains, locus YKL009W, strain mrt4, stronger effect = lower value 1.02 | S. cerevisiae deletion strains, locus YKL068W, stronger effect = lower value 0.999 | S. cerevisiae deletion strains, locus YKL085W, strain MDH1 (second series), stronger effect = lower value 1.01 | S. cerevisiae deletion strains, locus YKL085W, strain MDH1, stronger effect = lower value 1.01 | S. cerevisiae deletion strains, locus YKL160W, strain elf1, stronger effect = lower value 0.983 | S. cerevisiae deletion strains, locus YKL190W, strain CNB1, stronger effect = lower value 1.01 | S. cerevisiae deletion strains, locus YKR001C, strain vps1, stronger effect = lower value 1.02 | S. cerevisiae deletion strains, locus YKR026C, strain gcn3, stronger effect = lower value 0.996 | S. cerevisiae deletion strains, locus YKR091W, strain srl3, stronger effect = lower value 0.992 | S. cerevisiae deletion strains, locus YLL001W, strain dnm1, stronger effect = lower value 0.971 | S. cerevisiae deletion strains, locus YLL026W, stronger effect = lower value 0.992 | S. cerevisiae deletion strains, locus YLL041C, strain sdh2, stronger effect = lower value 0.987 | S. cerevisiae deletion strains, locus YLR027C, strain aat2, stronger effect = lower value 0.983 | S. cerevisiae deletion strains, locus YLR039C, strain RIC1, stronger effect = lower value 1.07 | S. cerevisiae deletion strains, locus YLR058C, strain SHM2, stronger effect = lower value 1.01 | S. cerevisiae deletion strains, locus YLR102C, strain apc9, stronger effect = lower value 1.01 | S. cerevisiae deletion strains, locus YLR113W, strain HOG1, stronger effect = lower value 0.958 | S. cerevisiae deletion strains, locus YLR221C, strain rsa3, stronger effect = lower value 0.991 | S. cerevisiae deletion strains, locus YLR258W, strain gsy2, stronger effect = lower value 0.977 | S. cerevisiae deletion strains, locus YLR262C, strain YPT6 (second series), stronger effect = lower value 1.02 | S. cerevisiae deletion strains, locus YLR262C, strain YPT6, stronger effect = lower value 1.08 | S. cerevisiae deletion strains, locus YLR268W, strain sec22, stronger effect = lower value 1.01 | S. cerevisiae deletion strains, locus YLR320W, strain mms22, stronger effect = lower value 0.982 | S. cerevisiae deletion strains, locus YLR330W, strain CHS5, stronger effect = lower value 1.02 | S. cerevisiae deletion strains, locus YLR342W, strain FKS1 (second series), stronger effect = lower value 1.01 | S. cerevisiae deletion strains, locus YLR342W, strain FKS1, stronger effect = lower value 0.985 | S. cerevisiae deletion strains, locus YLR357W, strain rsc2, stronger effect = lower value 0.933 | S. cerevisiae deletion strains, locus YLR370C, strain arc18, stronger effect = lower value 0.994 | S. cerevisiae deletion strains, locus YLR371W, strain rom2, stronger effect = lower value 1.01 | S. cerevisiae deletion strains, locus YLR384C, strain iki3, stronger effect = lower value 0.983 | S. cerevisiae deletion strains, locus YLR418C, strain cdc73, stronger effect = lower value 0.998 | S. cerevisiae deletion strains, locus YML016C, strain PPZ1, stronger effect = lower value 1 | S. cerevisiae deletion strains, locus YML032C, strain rad52, stronger effect = lower value 1.01 | S. cerevisiae deletion strains, locus YML120C, strain ndi1, stronger effect = lower value 0.961 | S. cerevisiae deletion strains, locus YML124C, strain tub3, stronger effect = lower value 1 | S. cerevisiae deletion strains, locus YMR058W, strain fet3, stronger effect = lower value 0.982 | S. cerevisiae deletion strains, locus YMR078C, strain ctf18, stronger effect = lower value 1 | S. cerevisiae deletion strains, locus YMR125W, strain sto1, stronger effect = lower value 0.977 | S. cerevisiae deletion strains, locus YMR129W, stronger effect = lower value 0.969 | S. cerevisiae deletion strains, locus YMR205C, strain PFK2, stronger effect = lower value 0.984 | S. cerevisiae deletion strains, locus YMR223W, strain ubp8, stronger effect = lower value 1.01 | S. cerevisiae deletion strains, locus YMR231W, strain pep5, stronger effect = lower value 0.998 | S. cerevisiae deletion strains, locus YMR307W, strain GAS1, stronger effect = lower value 1.09 | S. cerevisiae deletion strains, locus YNL067W, strain RPL9B, stronger effect = lower value 1.01 | S. cerevisiae deletion strains, locus YNL071W, strain lat1, stronger effect = lower value 0.973 | S. cerevisiae deletion strains, locus YNL153C, strain GIM3, stronger effect = lower value 0.992 | S. cerevisiae deletion strains, locus YNL183C, strain NPR1, stronger effect = lower value 0.943 | S. cerevisiae deletion strains, locus YNL209W, strain ssb2, stronger effect = lower value 1.01 | S. cerevisiae deletion strains, locus YNL233W, strain BNI4, stronger effect = lower value 1.01 | S. cerevisiae deletion strains, locus YNL248C, strain rpa49, stronger effect = lower value 0.989 | S. cerevisiae deletion strains, locus YNL250W, strain rad50, stronger effect = lower value 1 | S. cerevisiae deletion strains, locus YNL271C, strain bni1, stronger effect = lower value 1.01 | S. cerevisiae deletion strains, locus YNL298W, strain CLA4, stronger effect = lower value 1.01 | S. cerevisiae deletion strains, locus YNL307C, strain MCK1, stronger effect = lower value 1.01 | S. cerevisiae deletion strains, locus YNL322C, strain KRE1 (second series), stronger effect = lower value 0.992 | S. cerevisiae deletion strains, locus YNL322C, strain KRE1, stronger effect = lower value 1.01 | S. cerevisiae deletion strains, locus YNR049C, strain mso1, stronger effect = lower value 0.981 | S. cerevisiae deletion strains, locus YNR052C, strain pop2, stronger effect = lower value 1.02 | S. cerevisiae deletion strains, locus YOL006C, strain TOP1, stronger effect = lower value 0.982 | S. cerevisiae deletion strains, locus YOL012C, strain htz1 1.06 | S. cerevisiae deletion strains, locus YOL147C, strain pex11, stronger effect = lower value 1 | S. cerevisiae deletion strains, locus YOR001W, strain rrp6, stronger effect = lower value 0.973 | S. cerevisiae deletion strains, locus YOR061W, strain CKA2, stronger effect = lower value 1.01 | S. cerevisiae deletion strains, locus YOR069W, strain VPS5, stronger effect = lower value 1.01 | S. cerevisiae deletion strains, locus YOR070C, strain gyp1, stronger effect = lower value 0.998 | S. cerevisiae deletion strains, locus YOR080W, strain dia2, stronger effect = lower value 0.975 | S. cerevisiae deletion strains, locus YOR083W, strain WHI5, stronger effect = lower value 0.98 | S. cerevisiae deletion strains, locus YOR106W, strain vam3, stronger effect = lower value 0.988 | S. cerevisiae deletion strains, locus YOR136W, strain idh2, stronger effect = lower value 1 | S. cerevisiae deletion strains, locus YOR144C, strain elg1, stronger effect = lower value 0.996 | S. cerevisiae deletion strains, locus YOR184W, strain ser1, stronger effect = lower value 1.04 | S. cerevisiae deletion strains, locus YOR231W, strain MKK1, stronger effect = lower value 0.983 | S. cerevisiae deletion strains, locus YOR265W, strain rbl2, stronger effect = lower value 0.995 | S. cerevisiae deletion strains, locus YOR270C, strain vph1, stronger effect = lower value 0.987 | S. cerevisiae deletion strains, locus YOR290C, strain snf2, stronger effect = lower value 0.98 | S. cerevisiae deletion strains, locus YOR316C, strain cot1, stronger effect = lower value 1.01 | S. cerevisiae deletion strains, locus YPL051W, strain arl3, stronger effect = lower value 0.988 | S. cerevisiae deletion strains, locus YPL055C, strain LGE1, stronger effect = lower value 0.996 | S. cerevisiae deletion strains, locus YPL078C, strain atp4, stronger effect = lower value 0.974 | S. cerevisiae deletion strains, locus YPL106C, strain sse1, stronger effect = lower value 0.97 | S. cerevisiae deletion strains, locus YPL240C, strain hsp82, stronger effect = lower value 0.991 | S. cerevisiae deletion strains, locus YPL256C, strain CLN2, stronger effect = lower value 0.979 | S. cerevisiae deletion strains, locus YPR119W, strain clb2, stronger effect = lower value 1.01 | S. cerevisiae deletion strains, locus YPR141C, strain kar3, stronger effect = lower value 1 | S. cerevisiae deletion strains, locus YPR163C, strain tif3, stronger effect = lower value 1 | S. cerevisiae deletion strains, locus YPR167C, strain met16, stronger effect = lower value 1.01 | S. cerevisiae deletion strains, strain wtn01, stronger effect = lower value 1 | S. cerevisiae strains, strain wild type, stronger effect = lower value 1.01
